# Assay outcomes (PubChem)
# This is a sample that favours compounds with a hit; in the whole collection about 4.2% have one here.
# tim23-1 inh – tim23-1 yeast growth inhibition; S. cerevisiae tim23-1 growth, BacTiter-Glo luminescence, 24 h; inhibition, % at 20 µM; hit rate 1.3% among 330,000;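 active = growth inhibition of the mutant yeast at or above 50%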;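 note: temperature-sensitive mutant grown at 25 °C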
# TIM10 inh – TIM10 yeast growth inhibition | S. cerevisiae TIM10 strain growth, BacTiter-Glo luminescence, 24 h | hit rate 1.4% among 330,000 | inhibition, % at 10 µM;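 active = inhibition of 40% or more at the single tested concentration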;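 note: wild-type TIM10 isogenic control strain grown at permissive 25 °C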
# NALP1 inh – blocks the NALP1 inflammasome reconstituted in yeast. S. cerevisiae NALP1/ASC/caspase-1 growth, X-gal OD620, 72 h. hit rate 0.61% among 280,000. inhibition, % at 10 µM; in the data active = inhibition mostly above about 24%, no sharp cut-off; inactive = mostly below about 32%
# NALP3 yeast inh – NALP3 inhibition in yeast; Yeast reconstituted NLRP3/ASC/caspase-1, beta-gal luminescence, 24 h; inhibition, % at 10 µM; hit rate 0.39% among 330,000;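 active = inhibition of 50% or more; inactive = inhibition below 50%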
# V-ATPase pH – regulators of yeast V-ATPase proton transport. S. cerevisiae, pHLuorin cytosolic pH fluorescence. response, % at 10 µM. hit rate 0.37% among 350,000; in the data active = response mostly above about 7.3%, no sharp cut-off; inactive = mostly below about 5.4%; note: actives read high
# tim10-1 inh – growth inhibitors of tim10-1 mutant yeast | S. cerevisiae tim10-1 ts strain growth, BacTiter-Glo, 24 h | inhibition, % at 20 µM | hit rate 2.2% among 330,000 | AID 463190;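 active = inhibition of at least 40%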;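 note: mutant grown at 25 °C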
# tim10-1 confirm – confirmation of tim10-1 mutant yeast growth inhibitors. shares compounds with tim10-1 inh. hit rate 56% among 7,400. S. cerevisiae tim10-1 ts strain growth, BacTiter-Glo, 24 h. inhibition, % at 20 µM;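 active = inhibition of yeast growth at or above a set limit in either of two repeat tests at 20 µM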;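 note: tim10-1 mutant grown at permissive 25 °C to find synthetic lethal compounds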
# TIM10 conf – TIM10 yeast growth inhibition, confirmed | inhibition, % at 10 µM | S. cerevisiae tim10 strain growth, BacTiter-Glo luminescence, 24 h | hit rate 63% among 4,600 | shares compounds with TIM10 inh;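 active = inhibition of yeast growth at or above a set limit in either of two replicates at 10 µM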; note: this counterscreen used the strain with wild-type TIM10
# Hits are given with their value; – = inactive; · = no result shown.
SMILES,tim23-1 inh,TIM10 inh,NALP1 inh,NALP3 yeast inh,V-ATPase pH,tim10-1 inh,tim10-1 confirm,TIM10 conf
CC(C)NC(=S)N/N=C/c1ccc(C(C)(C)C)cc1,–,44,–,–,–,41,–,45
CCC(C)N1CC23C=CC(O2)C(C(=O)OC)C3C1=O (centres undefined),–,–,–,–,–,–,·,·
O=C(N/N=C/c1cccnc1)c1ccc([N+](=O)[O-])cc1,–,–,–,–,–,–,·,·
Cc1cccc(NC(=S)N/N=C/c2ccc3c(c2)OCO3)c1,–,47,–,–,–,42,–,–
O=C(COc1ccccc1F)Nc1ccc(S(=O)(=O)NCc2ccco2)cc1,–,40,–,–,–,46,33,–
COc1ccc(Cn2c(=S)[nH]c3ccccc3c2=O)cc1,–,–,–,–,–,–,·,·
CCc1nccn1S(=O)(=O)c1ccccc1[N+](=O)[O-],–,44.1,–,–,–,49.6,62.1,56.5
S=C(NCCCc1ccccc1)Nc1ccc(Cl)cc1,–,47,–,–,–,55,52,–
COc1cccc(-n2c(SCC(N)=O)nnc2-c2c[nH]c3ccccc23)c1,–,–,–,–,–,–,·,·
Cc1ccc(C(=O)NCCCN2CCOCC2)cc1Cl,–,–,–,–,–,–,·,·
Cn1nnnc1SCC(=O)N1CCCCC1,–,–,–,–,–,–,·,·
Fc1ccc(-c2cc(-c3ccccc3)nc(-n3cccn3)n2)cc1,–,59,–,–,–,51,46,46
Cc1nnc(SC(C)C(=O)NC2CCCCC2C)n1N (centres undefined),–,–,·,–,·,–,·,·
O=C(CN1CCN(S(=O)(=O)c2ccc3ccccc3c2)CC1)Nc1ccc(N2CCOCC2)cc1,–,–,–,–,–,–,·,·
CC1CC1c1ccc(/C=C(\C#N)C(=O)Nc2ccc(Cl)cc2Cl)o1 (centres undefined),–,–,–,–,–,–,·,·
Clc1ccccc1CNc1ncnc2nc[nH]c12,–,–,–,–,–,–,·,·
FC(F)(F)c1cccc(NC(=S)NNC(=S)Nc2cccc(C(F)(F)F)c2)c1,–,54,–,–,·,47,–,54
COc1ccc(NC(=O)c2cccc(S(=O)(=O)N3CCc4ccccc43)c2)cn1,–,45,–,–,–,46,41,40
Oc1ccccc1-c1nc(NCC2CCCO2)c2ccccc2n1 (centres undefined),–,60.6,–,–,–,55.6,40.5,–
CCOC(=O)C1(CCCc2ccccc2)CCN(C(=O)CCc2cnn(C)c2)CC1,–,42.7,–,–,–,52.9,40.7,–
COc1ccc(Cn2c(-c3ccc(Br)cc3)c[n+]3ccccc23)cc1,–,55,·,–,–,48,30,–
c1csc(-c2nc3c4ccccc4c4ccccc4c3[nH]2)c1,–,58,–,–,–,41,–,–
O=C(CNC(=O)c1ccccc1F)NCCc1ccc(Cl)cc1,–,–,–,–,–,–,·,·
CN(CC(=O)Nc1ccc(S(=O)(=O)N2CCCC2)cc1)CC(=O)Nc1ccc(F)c(F)c1F,–,–,–,–,–,–,·,·
Cc1ccc(NC(=O)c2cc(S(=O)(=O)NCCC3=CCCCC3)ccc2F)cc1,–,54.3,–,–,–,49.7,41.0,–
SMILES,tim23-1 inh,TIM10 inh,NALP1 inh,NALP3 yeast inh,V-ATPase pH,tim10-1 inh,tim10-1 confirm,TIM10 conf
CN(C)c1ccc(NC2=C(Cl)C(=O)c3ccccc3C2=O)cc1,–,68,–,–,–,62,63,60
Nc1c(C(=O)NCCc2ccc(Cl)cc2)sc2ccc(S(=O)(=O)N3CCCCC3)cc12,–,44,–,–,·,43,35,–
CCCCCCC(=O)N(O)C1CC(=O)N(Cc2ccccc2)C1=O (centres undefined),–,43,47,–,–,45,41,–
CCN(CC(=O)Nc1cc(C)nn1-c1nc(C)cc(C)n1)Cc1ccccc1,–,43.6,–,–,–,43.7,–,–
COc1ccc(CCNC(=S)N2CCN(S(=O)(=O)c3ccccc3F)CC2)cc1,–,–,–,–,–,–,·,·
CCc1ccc(NC(=O)C2CCN(S(=O)(=O)c3ccc4c(c3)CC(C)N4C(C)=O)CC2)cc1 (centres undefined),–,–,–,–,–,–,·,·
Cc1ccc([C@H]2C[C@@H](n3cc(-c4ccc(F)cc4)nn3)[C@H](O)CN2C(=O)c2cccs2)cc1,·,·,·,·,–,·,·,·
